Assay results published in PubChem BioAssay (NCATS).
Inconclusive results are not listed. Activity calls are given as the source filed them. The call rests on the fitted dose curve; in most records, active means well fitted curve in the direction sought with a large enough effect; inconclusive means small, poorly fitted or top-dose-only effect, or another doubt; inactive means no such curve, though single readings can be large; an effect the other way counts as inactive or inconclusive.

Assays:
[1] = biological target: Glutathione peroxidase 1 (Homo sapiens) (UniProt P07203); assay: Primary qHTS Assay for Inhibitors of Recombinant Selenoprotein Glutathione Peroxidase 1 (GPX1) (AID 1845191); further: nearly all actives have a fitted effect of over 65% in size; on activity, negative = inhibition: on the % scale 0 is the no-effect control and ±100 the full control effect
Sequence of Glutathione peroxidase 1 (Homo sapiens) (P07203 whole entry, looked up): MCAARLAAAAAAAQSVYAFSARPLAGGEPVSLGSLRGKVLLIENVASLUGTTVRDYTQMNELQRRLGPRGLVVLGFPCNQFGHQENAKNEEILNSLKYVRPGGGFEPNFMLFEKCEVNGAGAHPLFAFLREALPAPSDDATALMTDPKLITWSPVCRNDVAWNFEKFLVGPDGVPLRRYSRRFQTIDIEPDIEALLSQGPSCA
How it was run: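 GPX1 10 nM, GR 100 nM, GSH 1 mM, NADPH 0.5 mM, CHP 0.5 mM (final). 30-min cpd preincubation, RT. Ex340/Em450 read t=0, t=15 min.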

[2] = biological target: Phospholipid hydroperoxide glutathione peroxidase GPX4 (Homo sapiens) (UniProt P36969); assay: Primary qHTS Assay for Inhibitors of Recombinant Selenoprotein Glutathione Peroxidase 4 (GPX4) (AID 1845192); further: nearly all actives have a fitted effect of over 65% in size; on activity change, negative = inhibition: series mostly up to about 50 µM; on the % scale 0 is the no-effect control and ±100 the full control effect
Sequence of Phospholipid hydroperoxide glutathione peroxidase GPX4 (Homo sapiens) (P36969 whole entry, looked up): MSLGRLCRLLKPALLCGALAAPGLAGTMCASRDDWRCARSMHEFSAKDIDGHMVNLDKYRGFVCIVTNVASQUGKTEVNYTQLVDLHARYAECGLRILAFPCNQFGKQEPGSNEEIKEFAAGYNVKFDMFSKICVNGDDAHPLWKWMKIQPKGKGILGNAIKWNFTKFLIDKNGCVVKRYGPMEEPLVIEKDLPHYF
How it was run: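 qHTS, GR-coupled: GPX4 200 nM + cpd 30 min RT → GSH 1 mM, NADPH 0.5 mM, GR 100 nM → CHP 0.5 mM start; fluor 340/450 at t0 and t15 min; no-enzyme wells as control.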

[3] = biological target: Luciferin 4-monooxygenase (Photinus pyralis) (UniProt P08659); assay: Primary firefly luciferase (FLuc) qHTS assay for identification of artifact compounds. (AID 1845220); further: nearly all actives have a fitted effect of over 60% in size;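 on activity change, negative = inhibition: series mostly up to about 54 µM; plate controls were DMSO vehicle for no effect and no enzyme for full effect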
How it was run: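 In this counter-screen for luciferase artifacts, test compounds met substrate (10 uM each luciferin and ATP) before 10 nM enzyme started the reaction. Light output was measured 5 min later.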

[4] = Primary fluorescence-based thiol-reactive (MSTI) qHTS assay for identification of artifact compounds. (AID 1845221); further: nearly all actives have a fitted effect of over 65% in size; further: potency means the concentration at half of the fitted maximal effect;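 on activity change, negative = thiol reactive: series mostly up to about 54 µM; thiol-reactive compounds lower the probe fluorescence signal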
How it was run: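 Thiol-reactive compounds detected by quenching of 4 uM MSTI fluorescence (525/598 nm) after 1 h room-temperature dark incubation in PBS pH 7.4, 2% DMSO. qHTS titration; percent inhibition Hill-fitted against Acetyl-MSTI/MSTI controls.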

[5] = system: Nanoluciferase (engineered Oplophorus gracilirostris luciferase); assay: Primary Nanoluciferase (NLuc) qHTS assay for identification of artifact compounds. (AID 1845222);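 further: NLuc secreted into diluted conditioned medium of S16 cells; series mostly up to about 54 µM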
How it was run: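 Using secreted nanoluciferase in S16 culture medium (0.22 um filtered, 1:55 dilution), compounds were preincubated 15 min at RT. Signal was generated with Nano-Glo reagent (1:100) over 5 min.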

CCC(C)(O)C(O)C(=O)OCc1ccc(O[C@@H]2O[C@H](CO)[C@@H](O)[C@H](O)[C@H]2O)c(OC)c1 (stereo not given in full)
inactive: Potency [1] | Potency [2] | Potency [3] | Potency [4] | Potency [5]

CC1(C)CC[C@]2(C(=O)O)CC[C@]3(C)C(=CCC4[C@@]5(C)C[C@@H](O)[C@H](O)C(C)(C)C5CC[C@]43C)[C@@H]2[C@@H]1O (stereo not given in full)
inactive: Potency [1] | Potency [2] | Potency [3] | Potency [4] | Potency [5]

CC(C)(OC1OC(CO)C(O)C(O)C1O)C1CCC(O)(CO)C2CC(O)C(C)(O)C2C1 (stereo not given)
inactive: Potency [1] | Potency [2] | Potency [3] | Potency [4] | Potency [5]

CC(C)[C@H]1CCC(CO)=C[C@@H]1/C=C(\CO)C(=O)O
inactive: Potency [1] | Potency [2] | Potency [3] | Potency [4] | Potency [5]

CC(=O)O[C@@H]1C[C@]2(C)[C@@]3(CCC4[C@@]5(C)CC[C@H](O[C@@H]6O[C@H](C(=O)O)[C@@H](O)[C@H](O[C@@H]7O[C@H](CO)[C@H](O)[C@H](O)[C@H]7O[C@@H]7O[C@@H](C)[C@H](O)[C@@H](O)[C@H]7O[C@@H]7OC[C@](O)(CO)[C@H]7O)[C@H]6O[C@@H]6O[C@H](CO)[C@H](O)[C@H](O)[C@H]6O)C(C)(C)C5CC[C@]42C)O[C@@H](O)[C@]12C3CC(C)(C)[C@@H](OC(=O)/C=C/c1ccc(O)c(O)c1)[C@@H]2OC(=O)/C=C/c1ccccc1 (stereo not given in full)
inactive: outcome [1] inactive [at 9.52 µM] | activity change, negative = inhibition [2] -12% [at 9.73 µM] | outcome [3] inactive [at 11.6 µM] | activity change, negative = thiol reactive [4] 97% [at 11.5 µM] | activity, negative = inhibition [5] 1.63% [at 11.6 µM]

Nc1c(Br)cc(Br)cc1CNC1CCC(O)CC1 (stereo not given)
inactive: Potency [1] | Potency [2] | Potency [3] | Potency [4] | Potency [5]

C=C1[C@H]2CC[C@]3(O)[C@@](CC[C@@H]4[C@](C)(C(=O)O)CCC[C@]43C)(C2)[C@H]1OC(=O)/C(C)=C\C
inactive: Potency [1] | Potency [2] | Potency [3] | Potency [4] | Potency [5]

N#Cc1ccnc(N2C(=O)CC[C@H]2C(=O)N(c2cncc(F)c2)[C@H](C(=O)NC2CC(F)(F)C2)c2ccccc2Cl)c1
inactive: Potency [1] | Potency [2] | Potency [3] | Potency [4] | Potency [5]

CC1(C)C(=O)N2c3ccccc3[C@]3(CC(n4cnc5ccccc5c4=O)C(=O)O3)[C@H]2N1O (stereo not given in full)
inactive: Potency [1] | Potency [2] | Potency [3] | Potency [4] | Potency [5]

CC1CCC2(O1)C(C)(C)CC(O[C@@H]1O[C@H](CO[C@@H]3OC[C@](O)(CO)[C@H]3O)[C@@H](O)[C@H](O)[C@H]1O)CC2(C)O (stereo not given in full)
active: Potency [4] 13 µM
inactive: Potency [1] | Potency [2] | Potency [3] | Potency [5]

CC(=O)O[C@@H]1[C@H](O[C@@H]2OC[C@](O)(CO)[C@H]2O)[C@@H](O[C@@H]2O[C@@H](C)[C@H](O)[C@@H](O)[C@H]2O)[C@H](OC(=O)[C@]23CCC(C)(C)C[C@H]2C2=CCC4[C@@]5(C)C[C@H](O)[C@H](O[C@@H]6O[C@H](C(=O)O)[C@@H](O)[C@H](O)[C@H]6O)[C@@](C)(C(=O)O)C5CC[C@@]4(C)[C@]2(C)CC3)O[C@@H]1C (stereo not given in full)
inactive: Potency [1] | Potency [2] | activity change, negative = inhibition [3] 3.99% [at 11.6 µM] | activity change, negative = thiol reactive [4] 279% [at 11.5 µM] | activity, negative = inhibition [5] 2.83% [at 11.6 µM]

CC1CCC2(C(=O)OC3OC(CO)C(O)C(O)C3O)CCC3(C)C(=CCC4C5(C)CC(O)C(O)C(C)(C(=O)O)C5CCC43C)C2C1(C)O (stereo not given)
inactive: Potency [1] | Potency [2] | Potency [3] | Potency [4] | Potency [5]

COC1CC(OC2CCC3(C)C(=CCC4C3CCC3(C)C(C(C)O)CCC43O)C2)OC(C)C1OC1OC(C)C(OC2OC(COC3OC(COC4OC(CO)C(O)C(O)C4O)C(O)C(O)C3O)C(O)C(O)C2O)C(OC)C1O (stereo not given)
inactive: Potency [1] | Potency [2] | outcome [3] inactive [at 11.6 µM] | activity change, negative = thiol reactive [4] 54% [at 11.5 µM] | activity, negative = inhibition [5] 4.38% [at 11.6 µM]

CNc1nc(Nc2cnn([C@H]3CCN(C4COC4)C[C@@H]3F)c2Cl)ncc1C(F)(F)F
inactive: Potency [1] | Potency [2] | Potency [3] | Potency [4] | Potency [5]

COc1cc(-c2cccc(O)c2)cc2c1OCO2
inactive: Potency [1] | Potency [2] | Potency [3] | Potency [5]
active: Potency [4] 26.7 µM

C=C1C2=CC(O)C(C)C1(C)CC/C(C)=C/CCC1(C)OC1C2=O (stereo not given)
inactive: Potency [1] | Potency [2] | Potency [3] | Potency [4] | Potency [5]

CC[C@H]1OC(=O)[C@H](C)[C@@H](O[C@H]2C[C@@](C)(OC)[C@@H](O)[C@H](C)O2)[C@H](C)[C@@H](O[C@@H]2O[C@H](C)C[C@H](N(C)C)[C@H]2O)[C@@](C)(O)C[C@@H](C)[C@@H]2N[C@@H](COCCOC)OC([C@H]2C)[C@]1(C)O
inactive: Potency [1] | Potency [2] | Potency [3] | Potency [4] | Potency [5]
